{"source": "PubChem BioAssay (NCATS)", "note": "Records with an inconclusive call do not appear. Values without a mark were called inactive. Activity calls are given as the source filed them. The call rests on the fitted dose curve; in most records, active means well fitted inhibition curve with a large enough effect; inconclusive means small, poorly fitted or top-dose-only effect; inactive means no such curve, though single readings can be large or run the other way. On the % scale 0 is the no-effect control and ±100 the full control effect; potency means the concentration at half of the fitted maximal effect."}
{"experiment": "qHTS assay to identify inhibitors of the type 1 interferon - major histocompatibility complex class I in skeletal muscle: Counter screen cell viability and HiBit confirmation (AID 1347412); further: nearly all actives have a fitted effect of over 60% in size", "conditions": "iHSKM muscle cells + IFN-b, HiBiT or CellTiter-Glo, 24 h; HiBiT", "procedure,_shortened": "(§1)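 Duplicate plates, pinned identically: one read for HiBiT-tagged endogenous HLA-B luminescence, the other for ATP-content viability via CellTiter Glo. Cells were genome-engineered human myoblasts given 4 ng/ml IFN-b; compounds 12-pt, 1:3 from 46 uM final; 24 hr exposure.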"}
{"smiles": "CN(C)Cc1ccc(S(=O)(=O)n2ccc(/C=C/C(=O)NO)c2)cc1", "Potency": "7.01 µM (active)"}
{"smiles": "CO[C@@H]1[C@@H](O)[C@H](O)[C@@H](n2c3c(Cl)cccc3c3c4c(c5c6cccc(Cl)c6[nH]c5c32)C(=O)NC4=O)O[C@H]1CO", "Potency": "4.97 µM (active)"}
{"smiles": "CC(=O)/C=C1/C(=O)N(C)c2ccccc21", "Potency": "19.8 µM (active)"}
{"smiles": "C/C=C1\\NC(=O)[C@H]2CSSCCC=C[C@H](CC(=O)N[C@H](C(C)C)C(=O)N2)OC(=O)[C@H](C(C)C)NC1=O", "Potency": "0.0004 µM (active)"}
{"smiles": "CCS(=O)(=O)Nc1ccc(Oc2ccc(F)cc2F)c(-c2cn(C)c(=O)c3[nH]ccc23)c1", "Potency": "0.0557 µM (active)"}
{"smiles": "CC[C@@H](C)[C@H]1O[C@]2(CC[C@@H]1C)C[C@@H]1C[C@@H](C/C=C(\\C)[C@@H](O[C@@H]3C[C@H](OC)[C@H](O[C@H]4C[C@H](OC)[C@@H](O)[C@H](C)O4)[C@H](C)O3)[C@@H](C)/C=C/C=C3\\CO[C@@H]4[C@@H](O)C(C)=C[C@@H](C(=O)O1)[C@]34O)O2", "Potency": "27.9 µM (active)"}
{"smiles": "N#CCC1(n2cc(-c3ncnc4[nH]ccc34)cn2)CN(C2CCN(C(=O)c3ccnc(C(F)(F)F)c3F)CC2)C1", "Potency": "1.57 µM (active)"}
{"smiles": "Cc1cc(O)c(-c2ccc([C@@H](C)CN)cc2)c2c1[nH]c(=O)c1sccc12", "Potency": "0.0394 µM (active)"}
{"smiles": "NC(=O)c1cnc2[nH]ccc2c1NC1C2CC3C[C@H]1CC(O)(C3)C2", "note": "(stereo not given in full)", "Potency": "2.22 µM (active)"}
{"smiles": "CC[C@H]1CN2CCc3cc(OC)c(OC)cc3C2C[C@@H]1CC1NCCc2cc(OC)c(OC)cc21", "note": "(stereo not given in full)", "Potency": "0.279 µM (active)"}
{"smiles": "CN1CCN(c2ccc(Nc3ncc4cc(C#N)c(=O)n(C5CCCC5)c4n3)cc2)CC1", "Potency": "9.91 µM (active)"}
{"smiles": "O=c1cc(N2CCOCC2)oc2c(-c3ccc4c(c3)OCCO4)csc12", "Potency": "14 µM (active)"}
{"smiles": "CCC(=C/[C@H](C)C/C=C/C(C)=C/[C@@H](C)C(=O)[C@@H](C)[C@H](O)[C@@H](C)C/C(C)=C/C(=O)O)/C=C/[C@@H]1OC(=O)C=C[C@@H]1C", "Potency": "0.0031 µM (active)"}
{"experiment": "qHTS assay to identify inhibitors of the type 1 interferon - major histocompatibility complex class I in skeletal muscle: Counter screen cell viability and HiBit confirmation (AID 1347412); further: nearly all actives have a fitted effect of over 60% in size", "conditions": "iHSKM muscle cells + IFN-b, HiBiT or CellTiter-Glo, 24 h; HiBiT; at 45.9 µM (top of the series)", "procedure,_shortened": "as §1", "units": {"activity change, negative = inhibition": "%"}}
{"smiles": "CN(C)CCOc1ccc(-c2nc(-c3ccc4c(c3)CC/C4=N\\O)c(-c3ccncc3)[nH]2)cc1", "activity change, negative = inhibition": 24.4}
{"smiles": "COc1cc(=C2C=c3ccccc3=N2)[nH]/c1=C/c1[nH]c(C)cc1C", "activity change, negative = inhibition": -23.6}
{"smiles": "CC#CC(=O)N1CC[C@@H](n2c(=O)n(-c3ccc(Oc4ccccc4)cc3)c3c(N)ncnc32)C1", "activity change, negative = inhibition": -23.5}
{"smiles": "C=C1/C(=C\\C=C2/CCC[C@]3(C)[C@@H]([C@H](C)CCCC(C)(C)O)CC[C@@H]23)C[C@@H](O)C[C@@H]1O", "activity change, negative = inhibition": -12.1}
{"smiles": "CC/C(=C(/c1ccc(O)cc1)c1ccc(OCCNC)cc1)c1ccccc1", "activity change, negative = inhibition": -7.57}
{"smiles": "O=C(CCc1ccc(O)cc1)c1c(O)cc(O)cc1O[C@@H]1O[C@H](CO)[C@@H](O)[C@H](O)[C@H]1O", "activity change, negative = inhibition": 6.74}
{"experiment": "qHTS assay to identify inhibitors of the type 1 interferon - major histocompatibility complex class I in skeletal muscle: Counter screen cell viability and HiBit confirmation (AID 1347412); further: nearly all actives have a fitted effect of over 60% in size", "conditions": "iHSKM muscle cells + IFN-b, HiBiT or CellTiter-Glo, 24 h; Viability; at 45.9 µM (top of the series)", "procedure,_shortened": "as §1", "units": {"activity change, negative = inhibition": "%"}}
{"smiles": "CN(C)Cc1ccc(S(=O)(=O)n2ccc(/C=C/C(=O)NO)c2)cc1", "activity change, negative = inhibition": -5.13}
{"smiles": "CO[C@@H]1[C@@H](O)[C@H](O)[C@@H](n2c3c(Cl)cccc3c3c4c(c5c6cccc(Cl)c6[nH]c5c32)C(=O)NC4=O)O[C@H]1CO", "activity change, negative = inhibition": -21.4}
{"smiles": "CC(=O)/C=C1/C(=O)N(C)c2ccccc21", "activity change, negative = inhibition": -2.06}
{"smiles": "CN(C)CCOc1ccc(-c2nc(-c3ccc4c(c3)CC/C4=N\\O)c(-c3ccncc3)[nH]2)cc1", "activity change, negative = inhibition": -15.1}
{"smiles": "C/C=C1\\NC(=O)[C@H]2CSSCCC=C[C@H](CC(=O)N[C@H](C(C)C)C(=O)N2)OC(=O)[C@H](C(C)C)NC1=O", "activity change, negative = inhibition": -27.6}
{"smiles": "CCS(=O)(=O)Nc1ccc(Oc2ccc(F)cc2F)c(-c2cn(C)c(=O)c3[nH]ccc23)c1", "activity change, negative = inhibition": -28.2}
{"smiles": "CC#CC(=O)N1CC[C@@H](n2c(=O)n(-c3ccc(Oc4ccccc4)cc3)c3c(N)ncnc32)C1", "activity change, negative = inhibition": -0.0272}
{"smiles": "N#CCC1(n2cc(-c3ncnc4[nH]ccc34)cn2)CN(C2CCN(C(=O)c3ccnc(C(F)(F)F)c3F)CC2)C1", "activity change, negative = inhibition": 14.7}
{"smiles": "Cc1cc(O)c(-c2ccc([C@@H](C)CN)cc2)c2c1[nH]c(=O)c1sccc12", "activity change, negative = inhibition": -14.1}
{"smiles": "NC(=O)c1cnc2[nH]ccc2c1NC1C2CC3C[C@H]1CC(O)(C3)C2", "note": "(stereo not given in full)", "activity change, negative = inhibition": -16.1}
{"smiles": "COc1cc(N2CCN(C)CC2)ccc1Nc1ncc2c(n1)N(C)c1ccccc1C(=O)N2C", "activity change, negative = inhibition": 22.1}
{"smiles": "CN1CCN(c2ccc(Nc3ncc4cc(C#N)c(=O)n(C5CCCC5)c4n3)cc2)CC1", "activity change, negative = inhibition": -23.1}
{"smiles": "C=C1/C(=C\\C=C2/CCC[C@]3(C)[C@@H]([C@H](C)CCCC(C)(C)O)CC[C@@H]23)C[C@@H](O)C[C@@H]1O", "activity change, negative = inhibition": -5.56}
{"smiles": "CC/C(=C(/c1ccc(O)cc1)c1ccc(OCCNC)cc1)c1ccccc1", "activity change, negative = inhibition": -19.4}
{"smiles": "CCC(=C/[C@H](C)C/C=C/C(C)=C/[C@@H](C)C(=O)[C@@H](C)[C@H](O)[C@@H](C)C/C(C)=C/C(=O)O)/C=C/[C@@H]1OC(=O)C=C[C@@H]1C", "activity change, negative = inhibition": -3.47}
{"smiles": "O=C(CCc1ccc(O)cc1)c1c(O)cc(O)cc1O[C@@H]1O[C@H](CO)[C@@H](O)[C@H](O)[C@H]1O", "activity change, negative = inhibition": 1.25}
